Results on 40 compounds are retold here after ChEMBL document CHEMBL3433997, “St. Jude Leishmania screening dataset” (2016).

This assay concerns the target Glucose transporter (Leishmania mexicana) (UniProt O61059). Description: ST_JUDE_LEISH: Cytotoxicity at 2uM final concentration against transgenic Leishmania Mexicana promastigotes LmGT2 that are glucose transport deficient and complemented with the L. Mexicana glucose transporter 2. Activity is measured by DNA content using SYBR green in vitro. The format is functional.
Turning to `Cn1ccnc1CNC(=O)c1ccc(-c2cccc(-c3nc4cc(F)ccc4[nH]3)c2)cc1`, the inhibition amounted to 1.38%.

In the case of `CCOc1ccc(-c2nonc2NC(=O)c2ccccc2Cl)cc1OCC`, the inhibition amounted to 2.27%.

Turning to `CC(C)C(C(=O)n1cc2c(ccc3nc(N)nc(N)c32)n1)C(C)C`, the inhibition amounted to 3.51%.

As for `CN(C)CCCOc1ccc(CNCC(C)(C)c2nc(-c3ccc(Cl)c(O)c3)c(-c3ccncc3)[nH]2)cc1`, the inhibition stood at 2.83%.

For the compound `CCNc1cc(C(=O)N[C@@H](Cc2ccccc2)[C@H](O)CNCCc2cccc(C(F)(F)F)c2)cc(N2CCCC2=O)c1`, the inhibition is -0.87%.

In the case of `Cc1cc(N2Cc3ccccc3C2)nc(Nc2cccc(C#N)c2)n1`, the inhibition came out at 2.59%.

For `c1ccc2c(NCCCCCCCCCNc3ccnc4ccccc34)ccnc2c1`, the inhibition stood at 8.19%.

In the case of `O=[N+]([O-])c1cccc(-n2nc(NCc3ccc(Cl)cc3)nc2-c2ccc(F)c(C(F)(F)F)c2)c1`, the inhibition came out at 0.17%.

Turning to `CCCCOC(=O)c1ccc(Nc2cc(C)nc3ccc(OC)cc23)cc1`, the inhibition worked out at 6.35%.

For the compound `N#Cc1ccc(N[C@@H](CC2CCCCC2)C(=O)NCc2cc(F)c(F)cc2F)c2ccccc12`, the inhibition was found to be 12%.

Consider `Cc1ccc(NC(C)C(=O)Nc2ccccc2)cc1S(=O)(=O)N1CCCCCC1` (stereo not given), for which the inhibition worked out at 9.12%.

`Cc1onc(-c2ccccc2Cl)c1C(=O)Nc1cc(Cl)c(Cl)cc1Cl`: the inhibition came to 4.95%.

For `CCNc1cc(C(=O)N[C@@H](Cc2ccccc2)[C@H](O)CNCc2cc(OC)cc(OC)c2)cc(N2CCCS2(=O)=O)c1`, the inhibition was -0.47%.

With `CC1=C(C(=O)Nc2cc3cn[nH]c3cc2F)C(c2ccc(Cl)c(NS(C)(=O)=O)c2)CC(=O)N1` (stereo not given), the inhibition was -2.27%.

In the case of `CCC1(CC)N=C(N)N=C(N)C1c1ccc(Cl)c(Cl)c1` (stereo not given), the inhibition came out at 0.44%.

As to `CCCNCc1ccc(-c2ccc(CN(CCOC)C(=O)c3nn(-c4ccccc4)nc3C)cc2)nc1`, the inhibition was 1%.

Consider `CC(=O)N1c2ccccc2C(C)=CC1(C)C`, for which the inhibition is -1.02%.

For `CCNc1cc(C(=O)N[C@@H](Cc2ccccc2)[C@H](O)CNC2(C(C)C)CCC2)cc(N2CCCCS2(=O)=O)c1`, the inhibition was -2.45%.

In the case of `COc1ccc2nccc([C@@H](O)CN3CCC(NC(=O)COc4nc(SCc5ccc(F)cc5)nc5c4CCC5)CC3)c2c1`, the inhibition is -3.16%.

Regarding `CC(CCNc1c2ccccc2nc2ccccc12)N1CCN(C)CC1` (stereo not given), the inhibition came to 20.8%.

For the compound `N#CCCn1nc(-c2ccc(Cl)cc2)c2c(c1=O)CCCC2`, the inhibition came to 1.01%.

Turning to `CCC(C)CN1C(=O)C(c2ccccc2)(c2ccccc2)N=C1N` (stereo not given), the inhibition was determined as 2.04%.

Regarding `O=C(N[C@@H](Cc1ccccc1)[C@H](O)CNC1CCOCC1)c1cc(C2CCCC2)cc(N2CCCCS2(=O)=O)c1`, the inhibition was 4.01%.

As for `Cc1ccccc1OCC(O)CN1CCC(C2CCN(CC(O)COc3ccccc3C)CC2)CC1` (stereo not given), the inhibition was 2.28%.

Consider `CCCCc1ccc(-c2c(N)nc(N)nc2CC)cc1`, for which the inhibition came out at 8.51%.

As to `O=C(Nc1cccc(CN2CCCN(Cc3cccc(F)c3)CC2)c1)c1ccc(Cl)c(Cl)c1`, the inhibition is 6.5%.

`CC(C)NCc1ccc(-c2ccc(NC(=O)c3cccc(C#N)c3)cc2)cc1`: the inhibition was -1%.

Turning to `CN1CCN(c2cc3c(cc2Cl)CCN3C(=O)Cc2ccc(NC(=O)Nc3cccc4ccccc34)cc2)CC1`, the inhibition was -1.64%.

Consider `O=C(NCc1ccc(Cl)cc1)c1ccc(CN2CCCN(Cc3cccc(O)c3)CC2)cc1`, for which the inhibition came to 2.04%.

For the compound `COc1ccc2nc(C)cc(N/N=C/C=C/c3ccccc3)c2c1`, the inhibition was 3.79%.

With `COc1ccc(C(=O)Nc2ccc(Cl)cc2C(=O)Nc2ccncc2)cc1`, the inhibition is -0.77%.

Regarding `CC(C)CN1CCN(c2nc(C#N)c3c(c2C(=S)NC2CCCCC2)CC(C)(C)OC3)CC1`, the inhibition is -1.75%.

In the case of `O=C(NCCCCCN1CCC(c2c[nH]c3ccccc23)CC1)Nc1cccc(C(F)(F)F)c1`, the inhibition was -2.66%.

Turning to `COc1ccc(O)c(-c2sc(N=C(N)N)nc2-c2ccccc2)c1`, the inhibition was determined as 3.42%.

For the compound `COc1cc2nc(C)nc(Nc3cccc(Br)c3)c2cc1OC`, the inhibition is -0.03%.

`FC(F)(F)c1cccc(Nc2nc3ccccc3nc2Nc2cccc(C(F)(F)F)c2)c1`: the inhibition was found to be 0.85%.

With `CN1CCN(c2cc3c(Nc4ccc5c(cnn5Cc5ccccc5)c4)ncnc3cn2)CC1`, the inhibition is 2.17%.

For `O=C(Nc1ccc(Oc2ccccc2)cc1)N(Cc1ccc(-c2ccc(CN3CCNCC3)cc2)cc1)C1CCN(Cc2ccccc2)CC1`, the inhibition is -0.33%.

As for `CCNc1cc(C(=O)N[C@@H](Cc2ccccc2)[C@H](O)CNC2CCC(C)(C)CC2)cc(N2CCCCS2(=O)=O)c1`, the inhibition was 1.22%.

For the compound `COc1cccc(C(O)CNc2ccnc(Nc3cccc(-c4csc(C)n4)c3)n2)c1` (stereo not given), the inhibition worked out at 1.05%.

The inhibition is the drop in the measured response relative to a control, in per cent.
